In assay [1] the target is Rap guanine nucleotide exchange factor 3 (Homo sapiens) (UniProt O95398). The experiment in a line: Confirmatory qHTS for agonist of cAMP-regulated guanine nucleotide exchange factor 3 (EPAC1) (AID 1645881). Also: nearly all actives have a fitted effect of over 75% in size. Also: potency is read from the fitted curve at half-maximal effect.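 As to activation: EPAC1 catalysed release of BODIPY-GDP from Rap1B seen as fluorescence loss; 100% = effect of cAMP agonist control.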
Rap guanine nucleotide exchange factor 3 (Homo sapiens), sequence (O95398 whole entry, looked up): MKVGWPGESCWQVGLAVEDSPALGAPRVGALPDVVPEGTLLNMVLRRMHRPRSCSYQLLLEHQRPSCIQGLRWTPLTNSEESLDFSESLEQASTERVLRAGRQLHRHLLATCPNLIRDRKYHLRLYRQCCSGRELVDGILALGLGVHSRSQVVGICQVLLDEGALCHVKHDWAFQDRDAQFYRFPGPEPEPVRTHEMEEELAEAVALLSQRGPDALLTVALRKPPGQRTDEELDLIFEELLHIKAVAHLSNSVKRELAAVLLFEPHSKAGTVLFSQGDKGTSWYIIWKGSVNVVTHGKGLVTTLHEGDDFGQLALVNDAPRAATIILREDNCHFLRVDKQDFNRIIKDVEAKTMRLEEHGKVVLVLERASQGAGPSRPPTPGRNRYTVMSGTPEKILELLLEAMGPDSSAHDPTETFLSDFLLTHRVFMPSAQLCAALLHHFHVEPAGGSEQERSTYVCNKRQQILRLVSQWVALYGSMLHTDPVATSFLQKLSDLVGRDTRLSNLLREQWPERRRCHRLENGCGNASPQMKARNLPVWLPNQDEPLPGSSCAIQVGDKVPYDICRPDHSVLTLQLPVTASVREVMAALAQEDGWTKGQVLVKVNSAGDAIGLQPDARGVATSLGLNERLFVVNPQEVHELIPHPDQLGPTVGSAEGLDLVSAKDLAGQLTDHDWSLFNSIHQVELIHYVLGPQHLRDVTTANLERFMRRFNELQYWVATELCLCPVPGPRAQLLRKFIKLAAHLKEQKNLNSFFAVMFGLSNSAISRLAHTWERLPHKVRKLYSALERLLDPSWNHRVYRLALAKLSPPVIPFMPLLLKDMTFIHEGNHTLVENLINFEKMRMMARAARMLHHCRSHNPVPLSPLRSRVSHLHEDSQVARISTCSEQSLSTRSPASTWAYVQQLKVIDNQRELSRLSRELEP
The target of assay [2] is Rap guanine nucleotide exchange factor 4 (Homo sapiens) (UniProt Q8WZA2). The assay is described as follows: Confirmatory qHTS for agonist of cAMP-regulated guanine nucleotide exchange factor 4 (EPAC2) (AID 1645884).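 Also: nucleotide exchange releases bodipy-GDP from Rap1 and this lowers its fluorescence; % is scaled to controls: 0 for no effect and ±100 for the full control effect; nearly all actives have a fitted effect of over 65% in size.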
Rap guanine nucleotide exchange factor 4 (Homo sapiens), sequence (Q8WZA2 whole entry, looked up): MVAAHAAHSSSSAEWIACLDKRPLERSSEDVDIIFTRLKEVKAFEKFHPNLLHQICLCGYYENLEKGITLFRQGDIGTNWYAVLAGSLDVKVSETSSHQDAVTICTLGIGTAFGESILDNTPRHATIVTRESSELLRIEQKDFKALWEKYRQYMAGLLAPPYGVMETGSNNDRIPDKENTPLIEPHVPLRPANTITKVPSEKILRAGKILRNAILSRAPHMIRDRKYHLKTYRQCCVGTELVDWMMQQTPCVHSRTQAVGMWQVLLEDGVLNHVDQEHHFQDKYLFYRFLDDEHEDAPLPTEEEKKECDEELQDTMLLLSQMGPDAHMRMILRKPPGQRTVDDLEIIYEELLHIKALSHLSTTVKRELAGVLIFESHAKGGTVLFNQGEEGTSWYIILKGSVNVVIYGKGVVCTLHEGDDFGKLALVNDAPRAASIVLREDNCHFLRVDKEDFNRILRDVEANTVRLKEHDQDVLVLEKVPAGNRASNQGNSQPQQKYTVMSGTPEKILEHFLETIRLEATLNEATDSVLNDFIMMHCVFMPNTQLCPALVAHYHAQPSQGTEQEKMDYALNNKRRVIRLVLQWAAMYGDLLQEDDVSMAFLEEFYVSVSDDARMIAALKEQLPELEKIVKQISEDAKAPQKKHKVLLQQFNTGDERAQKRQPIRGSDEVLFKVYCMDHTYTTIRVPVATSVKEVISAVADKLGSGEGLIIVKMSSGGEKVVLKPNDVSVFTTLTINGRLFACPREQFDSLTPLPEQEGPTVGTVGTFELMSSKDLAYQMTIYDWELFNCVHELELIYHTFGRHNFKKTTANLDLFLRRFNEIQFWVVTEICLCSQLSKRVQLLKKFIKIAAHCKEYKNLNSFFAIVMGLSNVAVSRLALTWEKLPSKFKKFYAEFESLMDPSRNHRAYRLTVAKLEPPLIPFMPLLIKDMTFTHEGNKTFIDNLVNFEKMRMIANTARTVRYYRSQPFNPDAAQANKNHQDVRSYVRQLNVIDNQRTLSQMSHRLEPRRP
Assay [3] has the same target. The assay is described as follows: Confirmatory qHTS for antagonist of cAMP-regulated guanine nucleotide exchange factor 4 (EPAC2) (AID 1645885). Also: nearly all actives have a fitted effect of over 25% in size. Also: potency is read from the fitted curve at half-maximal effect. As to activity change, negative = inhibition: % is scaled to controls: 0 for no effect and ±100 for the full control effect.
The target of assay [4] is Rap guanine nucleotide exchange factor 3 (Homo sapiens) (UniProt O95398). The assay is described as follows: Counterscreen qHTS for antagonist of cAMP-regulated guanine nucleotide exchange factor 3 (EPAC1) (AID 1645888).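 Also: fluorescence loss as bound BODIPY-GDP is released from Rap1B; % of control where 0% means no effect.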 In short, it runs like this:
(§1)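 Measured: fluorescence of BODIPY-GDP bound to Rap1B, which falls as exchange proceeds. Conditions include 50 uM competing GDP, 5 and 30 min reads, and a later cAMP challenge for antagonist detection.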

For assay [5] the target is unchanged. The experiment in a line: Counterscreen qHTS for agonist of cAMP-regulated guanine nucleotide exchange factor 3 (EPAC1) (AID 1645889). Also: % of control where 0% means no effect; nearly all actives have a fitted effect of over 40% in size. In short, it runs like this:
as §1

Records with an inconclusive call do not appear. Unmarked numbers belong to inactive results. The source made the active and inactive calls. Calls follow the shape of the dose curve; as a rule, active = well fitted curve in the direction sought with a large enough effect; inconclusive = small, poorly fitted or top-dose-only effect, or another doubt; inactive = no such curve, though single readings can be large; an effect the other way counts as inactive or inconclusive.

We go through 21 compounds from PubChem BioAssay (NCATS).

Consider `Cc1ccc2nc(-c3ccc(NC(=O)CSc4nccc(=O)[nH]4)cc3)sc2c1`, for which the Potency result in assay [1], in assay [2], in assay [3], in assay [4] and in assay [5] was “inactive” throughout.
Consider `COc1cc(/C=C2\SC(=S)N(CCCCC(=O)O)C2=O)ccc1OS(=O)(=O)c1ccc(C)cc1`, for which the Potency entry in assay [1] and in assay [3] was “inactive” each time. Also, in assay [2], the activation is -4.35% [at 17.1 µM, percent relative to cAMP agonist control]. In assay [4], the activity change, negative = inhibition is -18.6% [at 30.8 µM].
Regarding `CCN(CC)C(=O)CSc1nnc(-c2cccs2)n1Cc1ccco1`, the Potency result in assay [1], in assay [2], in assay [3], in assay [4] and in assay [5] was “inactive” throughout.
On to `Cc1ccc(NC(=O)CN2C(=O)S/C(=C/c3ccc(O)c([N+](=O)[O-])c3)C2=O)cc1C`, for which the Potency result in assay [1], in assay [2], in assay [3], in assay [4] and in assay [5] was “inactive” in each case.
Consider `O=C(NNc1c2ccccc2nc2ccccc12)c1ccccc1O`, for which the Potency result in assay [1], in assay [2], in assay [3], in assay [4] and in assay [5] was “inactive” each time.
For `COc1ccc2c(c1)Cc1sc(NC(=O)c3ccccc3C)nc1-2`, the Potency entry in assay [1], in assay [2], in assay [3] and in assay [4] was “inactive” each time.
Turning to `CC(C)c1cccc(-c2ccc3c(c2)S(=O)(=O)c2cccc(C(=O)O)c2C3=O)c1`, the Potency result in assay [1], in assay [2], in assay [3], in assay [4] and in assay [5] was “inactive” throughout.
With `COc1cccc2sc(N(CCCN(C)C)C(=O)C(c3ccccc3)c3ccccc3)nc12`, the Potency entry in assay [1] and in assay [3] was “inactive” in each case. In addition, the activation in assay [2] was 7.29% [at 17.1 µM, percent relative to cAMP agonist control]; in assay [5], 23.9% [at 30.8 µM]. Moreover, in assay [4], the activity change, negative = inhibition is -0.182% [at 30.8 µM].
`CCCCNC(=O)CN1CCN(c2ncc(NC(=O)c3ccc(Cl)cc3)cc2C(=O)O)CC1`: the Potency entry in assay [1], in assay [2], in assay [3], in assay [4] and in assay [5] was “inactive” in each case.
With `Cc1ccc(N(Cc2cccs2)C(=O)c2ccco2)cc1`, the Potency result in assay [1], in assay [2], in assay [3], in assay [4] and in assay [5] was “inactive” in each case.
For the compound `CCOc1ccc(NC(=O)CN(C)S(=O)(=O)c2ccc(-c3ccc(=O)[nH]n3)s2)cc1`, the Potency in assay [1] was 100 µM (active). The Potency entry in assay [2], in assay [3], in assay [4] and in assay [5] was “inactive” throughout.
As for `CC1=C(C(=O)OC2CCCCCC2)C(c2c(Cl)cccc2Cl)CC(=O)N1` (stereo not drawn), the Potency entry in assay [1], in assay [2], in assay [3], in assay [4] and in assay [5] was “inactive” throughout.
As for `Clc1ccc(CON/C=N/c2ncnc3sccc23)cc1`, the Potency result in assay [1] and in assay [3] was “inactive” throughout. Further, the activation was 8% [at 17.1 µM, percent relative to cAMP agonist control] in assay [2] and 11.3% [at 30.8 µM] in assay [5]. The activity change, negative = inhibition in assay [4] is -10% [at 30.8 µM].
With `CC(=O)c1sc2nc(CSc3nnnn3-c3ccccc3)[nH]c(=O)c2c1C`, the Potency result in assay [1] and in assay [3] was “inactive” throughout. Also, the activation was 0.183% [at 17.1 µM, percent relative to cAMP agonist control] in assay [2] and 8.36% [at 30.8 µM] in assay [5]. For the same compound, in assay [4], the activity change, negative = inhibition is -6.43% [at 30.8 µM].
Take `O=C(NCc1cccc(Cl)c1)c1ccc(S(=O)(=O)Nc2cccc(C(F)(F)F)c2)cc1`: the Potency entry in assay [1], in assay [2], in assay [3], in assay [4] and in assay [5] was “inactive” throughout.
Turning to `COc1ccc(OC)c(CCNC(=O)c2ccc(CS(=O)(=O)c3ccc(Br)cc3)o2)c1`, the Potency entry in assay [1], in assay [2], in assay [3], in assay [4] and in assay [5] was “inactive” throughout.
As to `CC1(Cc2ccccc2Cl)C(=O)Nc2ccc(OC(F)(F)F)cc21` (stereo not drawn), the Potency result in assay [1] and in assay [3] was “inactive” throughout. The activation in assay [2] was 0.883% [at 17.1 µM, percent relative to cAMP agonist control]; in assay [5], 5.61% [at 30.8 µM]. The activity change, negative = inhibition in assay [4] is -9.83% [at 30.8 µM].
In the case of `COc1ccc2[nH]cc(S(=O)(=O)c3ccc(C)cc3)c2c1`, the Potency result in assay [1], in assay [2], in assay [4] and in assay [5] was “inactive” throughout. For the same compound, the Potency in assay [3] was 21.3 µM (active).
On to `CCOc1ccc(C(=O)N/N=C/c2cc(Cl)ccc2[N+](=O)[O-])cc1`, for which the Potency entry in assay [1] and in assay [3] was “inactive” throughout. The activation in assay [2] is 3.37% [at 17.1 µM, percent relative to cAMP agonist control]; in assay [5], 15.5% [at 30.8 µM]. Also, the activity change, negative = inhibition in assay [4] was -12.2% [at 30.8 µM].
In the case of `Fc1cccc(Cc2c(-c3ccc(Cl)cc3)nc3ccc(Cl)cn23)c1`, the Potency entry in assay [1] and in assay [3] was “inactive” in each case. Further, the activation in assay [2] is 7.12% [at 17.1 µM, percent relative to cAMP agonist control]; in assay [5], 23% [at 30.8 µM]. Further, in assay [4], the activity change, negative = inhibition is -4.02% [at 30.8 µM].
Turning to `O=C(Nc1c2c(nc3ccccc13)CCCC2)c1ccccc1F`, the Potency entry in assay [1] and in assay [3] was “inactive” each time. Moreover, the activation is -3.93% [at 17.1 µM, percent relative to cAMP agonist control] in assay [2] and 12.9% [at 30.8 µM] in assay [5]. Moreover, the activity change, negative = inhibition in assay [4] is -18.6% [at 30.8 µM].
